Data as given in PubChem BioAssay AID602440 (Sanford-Burnham Center for Chemical Genomics, 2012).
The campaign covered roughly 360,000 compounds. About 2,300 (0.64%) were called active. Rule as the data show it: active = inhibition mostly above about 40% (no sharp cut-off); inactive = mostly below about 27%. Shown is part of a subset that was picked to be rich in actives.

Molecular target: Sentrin-specific protease 8 (Homo sapiens) (UniProt Q96LD8)
Assay: blockers of SENP8 deneddylase activity – biochemical, fluorescence, Nedd8 protein substrate, uHTS, primary screen (AID 602440)
Settings: recombinant SENP8, Nedd8 substrate fluorescence; at 20 µM; stronger effect = higher value

Chain of Sentrin-specific protease 8 (Homo sapiens) (Q96LD8 whole entry, looked up): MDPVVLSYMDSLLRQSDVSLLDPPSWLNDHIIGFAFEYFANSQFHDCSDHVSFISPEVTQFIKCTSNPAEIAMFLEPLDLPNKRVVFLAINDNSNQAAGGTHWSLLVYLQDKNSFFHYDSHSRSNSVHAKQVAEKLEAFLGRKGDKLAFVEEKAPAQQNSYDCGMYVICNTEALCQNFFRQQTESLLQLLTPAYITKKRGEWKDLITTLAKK

| SMILES | inhibition |
| --- | --- |
| CCn1c2ccc(F)cc2c2nnc(SCCN3CCOCC3)nc21 | 11.3% (inactive) |
| COc1ccc2c(Cl)c(-c3nnco3)sc2c1 | -37.1% (inactive) |
| CC(C)C[C@@H](CO)N1CCN(Cc2ccc(O)cc2)CCC1=O | -5% (inactive) |
| Cc1cc(C)cc(NC(=O)NC2CCCCCCC2)c1 | 1.8% (inactive) |
| O=C1c2ccccc2C(=O)C1C(=O)C1CC1 | 37.6% (active) |
| CCc1cc2c(SCC(=O)Nc3ncc(Cl)c(C)c3Cl)ncnc2s1 | -2.9% (inactive) |
| O=C(CCN1CCCCC1)Nc1ccc(F)c(F)c1 | 19.3% (inactive) |
| CCN(CC)c1ccc(S(=O)(=O)N2CCCCC2)cc1NC(=O)C1=COCCO1 | 5.2% (inactive) |
| O=C1[C@@H](c2ccccc2)[C@@H](c2ccccc2)N1c1cccnc1 | -26.4% (inactive) |
| COc1ccc(NC(=O)CCNS(=O)(=O)c2ccc3c(c2)c(=O)n(C)c(=O)n3C)cc1OC | 9.5% (inactive) |
| CCC(C)CN1CCC(CO)(Cc2ccccc2Cl)CC1 (stereo not given) | 1.5% (inactive) |
| CC1Cc2[nH][nH]c(=O)c2C(C2CC2)O1 (stereo not given) | 19.9% (inactive) |
| Cc1ccc(CNS(=O)(=O)CCNC(=O)c2ccccc2)cc1 | 5.7% (inactive) |
| O=C(CCC1CCCC1)N=C1SC2CS(=O)(=O)CC2N1Cc1ccccc1 (stereo not given) | 8.9% (inactive) |
| Cc1ccc(NS(=O)(=O)c2ccc(N/N=C/c3ccccc3OCC(=O)O)c([N+](=O)[O-])c2)c(C)c1 | 49.7% (active) |
| O=C(O)c1cc(S(=O)(=O)Nc2ccc3cn[nH]c3c2)ccc1Br | -90.8% (inactive) |
| O=C(Cc1ccccc1)Nc1ccc(C(=O)Nc2ccccc2C(=O)O)cc1 | -13.4% (inactive) |
| Cc1ccc(C(=O)N/C(=C/c2ccc(-c3cccc([N+](=O)[O-])c3)o2)C(=O)NCCCN(C)C)cc1 | 51.7% (active) |
| Cc1ccc(-n2nc3c(=O)n(C(C)C(=O)NCc4ccc5c(c4)OCO5)nc(C)c3c2C)cc1 (stereo not given) | 3.2% (inactive) |
| O=C(NC(=S)N1CCCCC1c1cccnc1)c1ccccc1 (stereo not given) | 46.4% (active) |
| Cc1c(CC(=O)N2CCN(C(=O)C3COc4ccccc4O3)CC2)c(=O)oc2c(O)c(O)ccc12 (stereo not given) | -291% (inactive) |
| O=C(c1ccc(S(=O)(=O)NCc2ccco2)cc1)N1CCN(c2ccccc2)CC1 | 17.9% (inactive) |
| COC(=O)c1ccc(C2C3=C(Nc4nnnn42)c2ccccc2OC3)cc1 (stereo not given) | -273% (inactive) |
| Cc1ccc(C(=O)N2CC(=O)Nc3ccc(F)cc3C2c2ccc(F)cc2)cc1 (stereo not given) | 4.1% (inactive) |
| CCc1[nH]nc(C(=O)N2CCCC(CO)(Cc3ccc(F)cc3F)C2)c1C (stereo not given) | 3.5% (inactive) |

| SMILES | inhibition |
| --- | --- |
| CN(C)C(=O)c1ccc(NC(=O)c2ccccc2-c2ccccc2)cc1 | 4.2% (inactive) |
| Cc1cccc(OCC(=O)NC(=S)Nc2ccccc2N2CCOCC2)c1 | 43.3% (active) |
| OC1CSc2nc3ccccc3n2C1 (stereo not given) | 9.1% (inactive) |
| Cc1ccc(NC(=O)CCN2C(=O)c3ccccc3C2=O)cc1C | 14.4% (inactive) |
| O=[N+]([O-])c1ccccc1NCc1ccccc1Cl | 46.6% (active) |
| O=C(NCc1ccco1)/C(=C/c1cccc([N+](=O)[O-])c1)NC(=O)c1ccco1 | 15.2% (inactive) |
| CC(=O)NC(Cc1ccc(F)cc1)C(=O)O (stereo not given) | 2% (inactive) |
| Cc1ccc(-c2nn(-c3cccc(F)c3)cc2CNCCc2ccncc2)o1 | -178% (inactive) |
| NC1=CC(=O)C(=O)c2cccnc21 | 95% (active) |
| C[C@H]1CN([C@@H](C)CO)C(=O)CCCn2cc(nn2)CO[C@@H]1CN(C)S(=O)(=O)c1ccc(-n2cccn2)cc1 | 8.3% (inactive) |
| Cc1ccc(S(=O)(=O)NC(C)C(=O)Nc2ccccc2C(=O)N2CCCC2)cc1 (stereo not given) | 20.9% (inactive) |
| COC(=O)N(C)C[C@@H]1OCc2cnnn2CCCC(=O)N([C@@H](C)CO)C[C@@H]1C | 18.6% (inactive) |
| Cc1ccc(C(=O)COC(=O)CCCC(=O)NC2CCCCC2)cc1[N+](=O)[O-] | 19.6% (inactive) |
| COc1ccccc1NC(=O)C1=C(C)Nc2nnnn2C1c1cccc(Br)c1 (stereo not given) | 6% (inactive) |
| C/C(N)=C(/C#N)C(=O)COC(=O)c1cc(-c2cccc(Br)c2)nc2ccccc12 | -25.4% (inactive) |
| N#Cc1ccc(C(C(=O)NCc2ccccc2)n2c(=O)c(-c3ccco3)nc3ccccc32)cc1 (stereo not given) | -432% (inactive) |
| Cc1ccc(N(C(=O)CC2NC(=O)NC2=O)C2(C(=O)NC3CCCC3)CCCCC2)cc1 (stereo not given) | 21.4% (inactive) |
| NC(=O)C1CC=CCC1C(=O)OCC(Cl)=C(Cl)Cl (stereo not given) | 1.1% (inactive) |
| CCN1CCC2(CC1)N=C(c1ccc(F)cc1)C(=S)N2C(=O)c1ccc(C)cc1 | 48.7% (active) |
| CC/C(=N/Nc1ccccc1)c1cnnc(SC)n1 | 61.2% (active) |
| COc1ccc(NC(=O)CSc2nnnn2-c2cccc(OC)c2)cc1 | 10.5% (inactive) |
| CN(C)c1ccc(S(=O)(=O)NCC(=O)NCC2CCCCC2)cc1[N+](=O)[O-] | 11.6% (inactive) |
| CCN(CC)C(=O)CSc1nc2ccccc2n1CC(=O)N1CCN(c2ccccc2OC)CC1 | 33.5% (inactive) |
| O=C(CCC(=O)OCc1cccc(C(=O)Oc2ccccc2)c1)Nc1cccc2ccccc12 | -5.4% (inactive) |
| O=C1C=C(NS(=O)(=O)c2ccccc2)C(=O)c2ccccc21 | 51.3% (active) |
